Bioassay records as filed in PubChem BioAssay.
NS1 inh = inhibitors of influenza NS1 protein function; AID 2326; 270,000 tested, 0.4% active; Potency, µM (top dose mostly 46.1 µM), inactives show top-dose activity, positive = more growth; calls by dose curve; further: potency means the concentration at half of the fitted maximal effect; actives are rising curves; nearly all actives have a fitted effect of over 50% in size
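A cell-based growth assay was used: compounds that relieve NS1-induced slow growth of budding yeast raise OD600. Assay medium was yeast nitrogen base with ammonium sulphate and -URA supplement, pH 6.0, with 2% galactose.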
Shiga inhibitor = inhibitors of Shiga toxin in Vero cells; Vero cells, Shiga toxin protein synthesis inhibition reporter; inhibition, % at 38.7 µM; 290,000 tested, 9.2% active; in the data active means inhibition mostly above about 28%, no sharp cut-off; inactive means mostly below about 43%; further: 0% is about no effect
LmPK inhibitor = blocks Leishmania mexicana pyruvate kinase activity | Potency, µM (highest dose often 57.5 µM), for the others: at the highest dose activity change, negative = inhibition, usual class: inhibitors | 290,000 tested, 0.37% active | purified LmPK, Kinase-Glo ATP luminescence, 1 h | AID 1721; further: potency means the concentration at half of the fitted maximal effect; on the % scale 0 is the no-effect control and ±100 the full control effect
Target sequence (Q27686 whole entry, looked up): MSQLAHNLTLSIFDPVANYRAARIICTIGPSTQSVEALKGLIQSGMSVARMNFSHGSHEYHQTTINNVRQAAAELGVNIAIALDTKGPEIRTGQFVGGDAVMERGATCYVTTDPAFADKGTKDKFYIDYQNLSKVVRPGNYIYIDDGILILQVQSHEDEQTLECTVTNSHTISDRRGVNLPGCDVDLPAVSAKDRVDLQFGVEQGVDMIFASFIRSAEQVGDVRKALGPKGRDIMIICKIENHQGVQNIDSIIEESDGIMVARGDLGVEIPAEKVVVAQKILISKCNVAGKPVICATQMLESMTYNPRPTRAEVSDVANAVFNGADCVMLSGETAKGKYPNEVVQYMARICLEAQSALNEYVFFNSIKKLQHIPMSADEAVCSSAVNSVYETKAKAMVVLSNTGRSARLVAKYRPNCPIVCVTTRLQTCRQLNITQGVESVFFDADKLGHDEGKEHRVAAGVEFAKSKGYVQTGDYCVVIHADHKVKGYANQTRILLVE
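ATP generated from ADP (0.1 mM) and PEP (0.5 mM) by 0.1 nM LmPK over 1 h at room temperature (pH 7.2 imidazole buffer) was detected by coupled luciferase luminescence. Values were normalized to uninhibited and no-enzyme wells.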
Giardia FBPA inh = blocks Giardia fructose-bisphosphate aldolase activity | Potency, µM (doses to about 59.6 µM), without a hit: top-dose activity, negative = inhibition, usual class: inhibitors | AID 2451 | 290,000 tested, 0.71% active | purified Giardia FBPA; further: potency means the concentration at half of the fitted maximal effect; on the % scale 0 is the no-effect control and ±100 the full control effect; nearly all actives have a fitted effect of over 55% in size
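Giardia FBPA (40 nM reagent) was preincubated 10 min at RT with compound (up to 57.5 uM final), then substrate plus GAPDH/TPI/NAD/arsenate coupling system with diaphorase/resazurin was added; resorufin fluorescence (525/598 nm) was read after 20 min.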
CHX counter = affects cycloheximide protein synthesis inhibition readout, counter-screen. cell reporter, cycloheximide protein synthesis inhibition counterscreen. max response, %. 300,000 tested, 12% active. AID 2314; in the data active means max response mostly above about 13%, no sharp cut-off; inactive means mostly below about 14%; further: read at 38.3 µM for the half of the compounds with a filed dose; 0% is about no effect
* marks the source's active call; other numbers are inactive results. A selection: hits, their analogues and other compounds. The true share with any hit is near 14%. Unless noted, the call rests on the fitted dose curve; in most records, active means well fitted curve in the direction sought with a large enough effect; inconclusive means small, poorly fitted or top-dose-only effect, or another doubt; inactive means no such curve, though single readings can be large; an effect the other way counts as inactive or inconclusive.

Cc1ccc(OCCn2cc(/C(N)=N/O)c3ccccc32)cc1C was read as NS1 inh 9.6%, Shiga inhibitor 1.9, LmPK inhibitor 4.2%, Giardia FBPA inh -0.2% and CHX counter -2.0.
For Cc1onc(-c2ccccc2Cl)c1C(=O)Nc1sc2c(c1C#N)CCC2 the results were NS1 inh -47.0%, Shiga inhibitor 38.0, LmPK inhibitor 4.0%, Giardia FBPA inh -8.8% and CHX counter -4.0.
`CC[N+](CC)(CCNC(=O)C(=O)NCC[N+](CC)(CC)Cc1ccccc1Cl)Cc1ccccc1Cl` gave Giardia FBPA inh 6.1%.
`O=C(COc1ccc(Cl)cc1[N+](=O)[O-])N/N=C/c1cccs1` gave Shiga inhibitor 48.5, LmPK inhibitor 5.2%, Giardia FBPA inh -2.6% and CHX counter 30.6.
For CN(C)Cc1ccccc1-c1cncnc1Nc1ccncc1 the results were Giardia FBPA inh -1.2%.
For S=C(Nc1ccccc1Cl)N1CCOCC1 the results were NS1 inh 4.6%, Shiga inhibitor -10.3, LmPK inhibitor -0.8%, Giardia FBPA inh -2.1% and CHX counter -2.5.
`O=C(/C=C/c1cccc([N+](=O)[O-])c1)c1ccc2c(c1)OCCO2` gave NS1 inh -8.3%, Shiga inhibitor -5.7, LmPK inhibitor 1.5%, Giardia FBPA inh -0.4% and CHX counter -1.3.
Screening COC(=O)c1cccc(CSc2nnc(C)s2)c1 returned NS1 inh -10.9%, Shiga inhibitor 97.4*, LmPK inhibitor -0.7%, Giardia FBPA inh -19.5% and CHX counter 22.6*.
Screening COn1c(-c2ccc(Cl)cc2)nc2ncccc21 returned NS1 inh -7.2%, Shiga inhibitor 60.1*, LmPK inhibitor -2.4%, Giardia FBPA inh 13.3% and CHX counter 49.5*.
`O=C(Nc1ccc(-c2nc3c(ccc4ccccc43)o2)cc1)c1ccco1` gave NS1 inh -9.6%, Shiga inhibitor 29.3, LmPK inhibitor -6.8%, Giardia FBPA inh 3.6% and CHX counter 26.1*.
`CCCn1cnc2cc(NCc3cccs3)ccc21` gave NS1 inh 9.2%, Shiga inhibitor 106.0*, LmPK inhibitor -3.6%, Giardia FBPA inh 1.0% and CHX counter 32.8*.
`COc1ccccc1N=Nc1c(O)[nH]c2ccc(Br)cc12` gave NS1 inh -0.2%, Shiga inhibitor 28.8, LmPK inhibitor -1.9%, Giardia FBPA inh 1.5% and CHX counter 2.2.
For CCOC(=O)c1ccc(-n2ncc(C(=O)OCC)c2N)cc1 the results were NS1 inh inconclusive, Shiga inhibitor 33.5, LmPK inhibitor -2.8%, Giardia FBPA inh 2.8% and CHX counter 21.3*.
For O=C(Nc1ccc(SC(F)F)cc1)C12CCC(CC1)C2 the results were NS1 inh -5.8%, Shiga inhibitor 77.2*, LmPK inhibitor 2.4%, Giardia FBPA inh inconclusive and CHX counter 18.8*.
CS(=O)(=O)N(CC(=O)Nc1cccc(Br)c1)Cc1ccccc1 was read as NS1 inh -4.7%, Shiga inhibitor -3.6, LmPK inhibitor -6.5%, Giardia FBPA inh 8.8% and CHX counter -1.8.
`Cc1cc(C(=O)N/N=C/c2ccc3ccccc3c2)n[nH]1` gave NS1 inh 1.7%, Shiga inhibitor 30.3*, LmPK inhibitor -3.4% and CHX counter 23.2*.
Cc1ccc([N+](=O)[O-])c(C(=O)N/N=C/c2cccnc2)c1 was read as NS1 inh 5.5%, Shiga inhibitor 9.8, LmPK inhibitor 7.1%, Giardia FBPA inh 5.6% and CHX counter 12.7.
O=S(=O)(Nc1c(Br)cc(Br)c2cccnc12)C1CCCCC1 was read as Shiga inhibitor -0.7 and CHX counter -7.3.
Screening O=C(Cc1ccccc1)NCCSC1CCCCC1 returned NS1 inh -3.5%, Shiga inhibitor 58.0*, LmPK inhibitor 3.1%, Giardia FBPA inh 4.7% and CHX counter 31.1*.
Screening COc1ccc(-c2cc3ccc(OCC(C)=O)cc3oc2=O)cc1 returned NS1 inh -19.0%, Shiga inhibitor 126.7*, LmPK inhibitor 1.1%, Giardia FBPA inh 6.9% and CHX counter 57.1*.
Cc1cc(/C=C2\C(=N)N3N=CSC3=NC2=O)c(C)n1Cc1ccccc1 was read as NS1 inh 4.5%, Shiga inhibitor 52.3, LmPK inhibitor -5.2%, Giardia FBPA inh 19.8% and CHX counter 14.2*.
O=C(COc1ccc(Cl)cc1Cl)Nc1ccc(Cl)cn1 was read as NS1 inh -6.9%, Shiga inhibitor 91.7*, LmPK inhibitor 9.6%, Giardia FBPA inh 1.2% and CHX counter 29.7*.
`CCc1ccc(OCC(=O)Nc2ccc3c(c2)OCCO3)cc1` gave NS1 inh -29.6%, Shiga inhibitor 29.7, LmPK inhibitor -2.9%, Giardia FBPA inh 12.1% and CHX counter 27.0*.
Screening COc1ccc2nc(NC(=O)c3ccc(F)cc3)sc2c1 returned NS1 inh -11.1%, LmPK inhibitor 5.0%, Giardia FBPA inh -1.5% and CHX counter 26.8*.
For CCOc1ccc(NC(=O)NC23CC4CC(CC(C4)C2)C3)cc1 the results were NS1 inh -31.4%, Shiga inhibitor 34.2, LmPK inhibitor 4.9%, Giardia FBPA inh -4.0% and CHX counter 14.9*.
For CC(=O)Nc1ccc(N=Nc2ccccc2)cc1 the results were NS1 inh -26.4%, Shiga inhibitor 65.0*, LmPK inhibitor -4.4%, Giardia FBPA inh 4.6% and CHX counter 49.3*.
`COC(=O)c1ccc(CSc2nnc(NC(=O)c3cc4c(s3)CCCC4)s2)cc1` gave NS1 inh -3.1%, Shiga inhibitor -1.2, LmPK inhibitor 2.4%, Giardia FBPA inh 9.3% and CHX counter -2.6.
`CCOc1ccc(CCNC(=O)Cc2ccc(NC(=O)C3=C(C)OCCS3)cc2)cc1` gave NS1 inh 11.7%, Shiga inhibitor 47.1*, LmPK inhibitor -10.0% and CHX counter 20.6.
CCOc1ccc(/C=N/NC(=O)c2ccc(Cn3cc([N+](=O)[O-])cn3)o2)cc1 was read as NS1 inh 5.1%, Shiga inhibitor 51.2*, LmPK inhibitor -4.6%, Giardia FBPA inh 8.4% and CHX counter 22.7*.
For Cc1cccc(-c2noc(CN(C(=O)c3c(-c4ccccc4Cl)noc3C)C(C)C)n2)c1 the results were NS1 inh -45.1%, Shiga inhibitor -1.5, LmPK inhibitor 14.5%, Giardia FBPA inh -4.3% and CHX counter 0.2.
c1ccc(-c2onc3cc4c(cc23)OCCO4)cc1 was read as NS1 inh -73.0%, Shiga inhibitor active, LmPK inhibitor -17.8%, Giardia FBPA inh -23.5% and CHX counter 34.9*.
Screening CC1CCc2c(C(=O)NCc3ccco3)csc2C1 (stereo not given) returned NS1 inh -55.2%, Shiga inhibitor 48.2, LmPK inhibitor 4.5%, Giardia FBPA inh -0.6% and CHX counter 16.6*.
`CNC(=O)c1cc(C(=O)c2ccccc2C(F)(F)F)c[nH]1` gave NS1 inh 3.0%, Shiga inhibitor -13.1, LmPK inhibitor -1.1%, Giardia FBPA inh -6.2% and CHX counter -1.7.
For CCN1CCN(c2cc3c(nn2)Oc2ccccc2N3C)CC1 the results were NS1 inh -2.2%, Shiga inhibitor 52.0*, LmPK inhibitor -3.0%, Giardia FBPA inh 1.8% and CHX counter 49.0*.
